# According to the supplement of paper PMC8728848:
# The entries come from a sample that favours the strongest signals as a whole.
# B1: pTFF2 (Sus scrofa), P01359 (protein)
# chain: KPAACRCSRQDPKNRVNCGFPGITSDQCFTSGCCFDSQVPGVPWCFKPLPAQESEECVMEVSARKNCGYPGISPEDCAARNCCFSDTIPEVPWCFFPMSVEACHY
# Columns and labels:
# Assay in all cases: glycan array binding signal (z-score within array); higher = stronger binding
# Details in all cases: glycan notation: IUPAC condensed, linker removed
# GlcNAc(b1-3)Gal(b1-4)Glc = biological target: GlcNAc(b1-3)Gal(b1-4)Glc
# Procedure, shortened: (§1)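 From the Consortium for Functional Glycomics database, 3228 arrays were curated, keeping only those whose protein sequence was available. Binding is given as a within-array Z-score averaged across arrays sharing a protein sequence and across linkers. Negative Z-scores can be read as non-binding.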
# [1] = biological target: GlcNAc(b1-3)Gal(b1-4)GlcNAc(b1-3)Gal(b1-4)GlcNAc(b1-3)Gal(b1-4)GlcNAc(b1-3)Gal(b1-4)GlcNAc(b1-2)Man(a1-3)[GlcNAc(b1-3)Gal(b1-4)GlcNAc(b1-3)Gal(b1-4)GlcNAc(b1-3)Gal(b1-4)GlcNAc(b1-3)Gal(b1-4)GlcNAc(b1-2)Man(a1-6)]Man(b1-4)GlcNAc(b1-4)[Fuc(a1-6)]GlcNAc
# Procedure, shortened: as §1
# [2] = biological target: GlcNAc(b1-3)Gal(b1-4)GlcNAc(b1-3)GalNAc
# Procedure, shortened: as §1
# [3] = biological target: GlcNAc(b1-3)Gal(b1-4)GlcNAc(b1-6)[GlcNAc(b1-3)]Gal(b1-4)GlcNAc
# Procedure, shortened: as §1
# [4] = biological target: GlcNAc(b1-3)[GlcNAc(b1-4)][GlcNAc(b1-6)]GlcNAc
# Procedure, shortened: as §1
# [5] = biological target: GlcNAc(b1-4)GlcNAc(b1-4)GlcNAc(b1-4)GlcNAc(b1-4)GlcNAc
# Procedure, shortened: as §1
# Kdn(a2-6)Gal(b1-4)GlcNAc = biological target: Kdn(a2-6)Gal(b1-4)GlcNAc
# Procedure, shortened: as §1
# [6] = biological target: Man(a1-2)Man(a1-6)[Man(a1-3)]Man(a1-6)[Man(a1-2)Man(a1-2)Man(a1-3)]Man
# Procedure, shortened: as §1
# [7] = biological target: Neu5Ac(a2-3)Gal(b1-4)GlcNAc(b1-2)[Neu5Ac(a2-3)Gal(b1-4)GlcNAc(b1-4)]Man(a1-3)[GlcNAc(b1-4)][Neu5Ac(a2-3)Gal(b1-4)GlcNAc(b1-2)[Neu5Ac(a2-3)Gal(b1-4)GlcNAc(b1-6)]Man(a1-6)]Man(b1-4)GlcNAc(b1-4)GlcNAc
# Procedure, shortened: as §1
# [8] = biological target: Neu5Ac(a2-3)Gal(b1-4)[Fuc(a1-3)]GlcNAc(b1-3)Gal(b1-4)[Fuc(a1-3)]GlcNAc(b1-3)Gal(b1-4)[Fuc(a1-3)]GlcNAc
# Procedure, shortened: as §1
# Neu5Ac(a2-3)GalNAc = biological target: Neu5Ac(a2-3)GalNAc
# Procedure, shortened: as §1
# [9] = biological target: Neu5Ac(a2-6)Gal(b1-4)GlcNAc(b1-2)Man(a1-3)[Gal(b1-4)GlcNAc(b1-2)Man(a1-6)]Man(b1-4)GlcNAc(b1-4)GlcNAc
# Procedure, shortened: as §1
# [10] = biological target: Neu5Ac(a2-6)Gal(b1-4)GlcNAc(b1-2)Man(a1-6)Man(b1-4)GlcNAc(b1-4)GlcNAc
# Procedure, shortened: as §1
# [11] = biological target: Neu5Ac(a2-6)Gal(b1-4)GlcNAc(b1-3)Gal(b1-4)GlcNAc(b1-6)[Gal(b1-3)]GalNAc
# Procedure, shortened: as §1
# [12] = biological target: Neu5Ac(a2-6)Gal(b1-4)GlcNAc(b1-6)[Gal(b1-3)GlcNAc(b1-3)]Gal(b1-4)Glc
# Procedure, shortened: as §1
# [13] = biological target: Neu5Ac(a2-6)Gal(b1-4)GlcNAc6S
# Procedure, shortened: as §1
# [14] = biological target: Neu5Gc(a2-3)Gal(b1-3)[Fuc(a1-4)]GlcNAc
# Procedure, shortened: as §1
binder,measurement,setting,value
B1,glycan array binding signal (z-score),GlcNAc(b1-3)Gal(b1-4)Glc,-0.368
same,glycan array binding signal (z-score),[1],4.15
same,glycan array binding signal (z-score),[2],3.21
same,glycan array binding signal (z-score),[3],-0.954
same,glycan array binding signal (z-score),[4],0.277
same,glycan array binding signal (z-score),[5],-0.168
same,glycan array binding signal (z-score),Kdn(a2-6)Gal(b1-4)GlcNAc,0.54
same,glycan array binding signal (z-score),[6],0.712
same,glycan array binding signal (z-score),[7],6.13
same,glycan array binding signal (z-score),[8],-0.094
same,glycan array binding signal (z-score),Neu5Ac(a2-3)GalNAc,1.05
same,glycan array binding signal (z-score),[9],0.708
same,glycan array binding signal (z-score),[10],2.29
same,glycan array binding signal (z-score),[11],-0.859
same,glycan array binding signal (z-score),[12],-0.007
same,glycan array binding signal (z-score),[13],-1.45
same,glycan array binding signal (z-score),[14],0.024
